AID504770: E. coli YBA685 growth inhibition, screen for V. cholerae RctB inhibitors. E. coli YBA685 rctB-dependent plasmid, OD600 growth, 3 h; hits give low values. z-score (no concentration beside the values). 0.27% of 130,000 active; in the data active = z-score below about -2, passing the limit was not always enough
MbtI inh: inhibitors of Mycobacterium tuberculosis siderophore enzyme MbtI; 0.89% of 100,000 active; inhibition, % (no concentration beside the values); AID 493033; purified MbtI enzyme, fluorescence intensity read-out; P9WFX0; in the data active = inhibition mostly above about 56%, no sharp cut-off; inactive = mostly below about 77%
MenB inh: blocks the Mycobacterium tuberculosis MenB enzyme | inhibition, % (test concentration not listed) | 0.43% of 100,000 active | AID 540299 | MenB enzyme assay, absorbance read-out | P9WNP5; in the data active = inhibition above about 21%, passing the limit was not always enough
PV pol inh: poliovirus RNA polymerase inhibition | 0.66% of 150,000 active | poliovirus polymerase elongation, fluorescence polarization; hits give low values | % elongation, % (compound at 16.7 µg/mL) | P03300; in the data active = % elongation below about 90%
Target sequence (P03300 1749-2209 limits assumed): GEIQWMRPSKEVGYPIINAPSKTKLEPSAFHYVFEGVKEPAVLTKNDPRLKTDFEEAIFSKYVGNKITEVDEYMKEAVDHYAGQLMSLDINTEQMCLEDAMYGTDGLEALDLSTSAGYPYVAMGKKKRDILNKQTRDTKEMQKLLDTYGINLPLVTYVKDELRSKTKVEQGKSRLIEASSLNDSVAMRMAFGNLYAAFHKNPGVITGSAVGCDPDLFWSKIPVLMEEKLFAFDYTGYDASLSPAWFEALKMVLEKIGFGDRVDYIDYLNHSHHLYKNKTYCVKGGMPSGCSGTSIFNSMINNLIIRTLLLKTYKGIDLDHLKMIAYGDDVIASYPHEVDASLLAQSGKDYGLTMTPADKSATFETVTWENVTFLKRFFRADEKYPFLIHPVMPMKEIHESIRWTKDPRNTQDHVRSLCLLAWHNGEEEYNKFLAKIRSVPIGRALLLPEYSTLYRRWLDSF
* marks the source's active call; other numbers are inactive results; nt = no result given; ! = not active in a repeat. This is a sample that favours compounds with a hit; in the whole collection about 1.5% have one here.

SMILES | AID504770 | MbtI inh | MenB inh | PV pol inh
COc1ccc(CC(=O)OCC(=O)Nc2ccc3c(c2)OCCO3)cc1 | -2.4 | -14 | -20 | 105
COc1ccccc1/C=C1/SC(=S)NC1=O | 0.15 | -2 | nt | 107
Cc1cc(C(O)(C(F)(F)F)C(F)(F)F)cc(C)c1O | 0.2 | nt | -11 | 99
N#Cc1cc2c(nc1SCC(=O)N1CCCCC1)CCCC2 | -0.05 | -36 | -6 | 100
O=c1c2ccccc2n2c(=S)[nH]nc2n1Cc1ccccc1 | -0.45 | 38 | -106 | 98
O=C1NC(=O)C(=Cc2ccc(N3CCCC3)o2)C(=O)N1 | -0.55 | 17 | -142 | 126
N#CCOC(=O)c1nc(-c2ccccc2)n(-c2ccccc2)n1 | -0.5 | -5 | -11 | 83*
COc1ccccc1OCCn1cc(/C=C2/SC(=S)NC2=O)c2ccccc21 | 0.5 | 59* | -94 | 98
CN1CCN(Cc2cc3sccc3n2Cc2ccc(F)cc2)CC1 | -0.55 | -3 | -15 | 101
C=CCn1c(CSc2ccc(C)cc2)n[nH]c1=S | -0.15 | 74* | -75 | 96
Cc1cc(C2=NNC(=NCC3CCCO3)SC2)c(C)n1-c1c(C)n(C)n(-c2ccccc2)c1=O (configuration not stated) | 1.2 | 6 | -25 | 108
Cc1cccc(-n2c(-c3ccco3)nc3ccccc3c2=O)c1 | -0.3 | 59* | -5 | 104
C=CCn1c(=S)[nH]c2ccccc2c1=O | 0.95 | 19 | 31*! | 104
Cc1ccc(Nc2nnc(SCc3nc4sc(C(=O)O)c(C)c4c(=O)[nH]3)s2)cc1C | -0.35 | 3 | -15 | 81*
O=C(Nc1ccc(Cl)c(-c2nc3cc(Cl)ccc3o2)c1)c1cc2ccccc2o1 | nt | nt | nt | 105
O=C1N=c2ccccc2=C1c1c(O)n(-c2cccc(F)c2)[nH]c1=O | -0.5 | 88* | -6 | 99
COCc1nnc(NC(=O)C2CCN(C(=O)c3ccco3)CC2)s1 | 0.7 | 92* | -2 | 93
CSc1ccc(CN(C)CC(=O)NC(=O)Nc2ccc3c(c2)OCCO3)cc1 | 2.5 | -10 | -29 | 108
COc1ccc(CCNC(=S)N2CCCC2)cc1OC | -0.95 | -16 | -24 | 100
N#CC1=C(SCc2ccccc2)SC(c2ccc(C(=O)O)cc2)NC1=O (configuration not stated) | 0.2 | 9 | 25 | 86*
O=C(NC1CCS(=O)(=O)C1)Sc1ccccc1 (configuration not stated) | 1.2 | 52* | 15 | 104
O=C(c1cc2ccccc2oc1=O)N1CCCC1 | -0.35 | 25 | 38 | 98
O=S(=O)(NC1=NCCS1)c1ccc(N=NN2CCCCC2)cc1 | -1.3 | -15 | -12 | 102
COC(=O)c1cc(Br)c(O)c(Br)c1 | 0.5 | nt | nt | nt
Cc1cc(=O)oc2cc(OC(=O)c3cc4ccccc4o3)ccc12 | 1.5 | nt | -4 | 98
SMILES | AID504770 | MbtI inh | MenB inh | PV pol inh
Cc1sc2nc(CC(=O)N3CCCC3)[nH]c(=O)c2c1C | 0.95 | 67 | -53 | 75*
CCN1C(=O)C2CC(C)=C(C)CC2C1=O (configuration not stated) | -0.8 | -3 | -9 | 97
CC1CCN(C(=O)CN(CCc2ccccc2)S(C)(=O)=O)CC1 | -0.55 | -8 | -40 | 106
O=C(NCCSc1ccc(Cl)cc1)Nc1ccccc1 | -4.5* | -6 | 3 | 100
CCc1nc(SCc2ccccc2)[nH]c(=O)c1C | -0.3 | 83* | 0 | 102
Cc1[nH]c(=S)n(CC2CCCO2)c1C (configuration not stated) | 1.4 | 95* | 12 | 95
O=c1ccsn1Cc1ccccc1 | -9.2* | 93* | -116 | 97
Cn1ncc2c(c(SCc3ccc(Cl)cc3Cl)nn2C)c1=O | -2 | 21 | -17 | 101
N#CSc1ccc(NCCO)cc1C(F)(F)F | -0.2 | 58* | -31 | 103
CNc1nc(SCC(=O)OC)nc(N2CCOCC2)n1 | 1.1 | 3 | 56* | 104
O=C1OC(c2ccccc2)OC(=O)C1=Cc1cccs1 (configuration not stated) | -1.4 | 65* | -4 | 101
Cc1cc(OCC(=O)N(C2CC2)C2CCS(=O)(=O)C2)ccc1Cl (configuration not stated) | 0.45 | -3 | -12 | 106
CCNS(=O)(=O)c1ccc(S(=O)(=O)N(Cc2ccccn2)C2CCCCC2)cc1 | -0.6 | -13 | -24 | 105
NC(=O)COc1ccc(S(=O)(=O)c2ccc(OCC(N)=O)cc2)cc1 | -0.95 | -25 | -35 | 100
COc1nncc(-c2cnnc(SC)n2)n1 | -2* | nt | -23 | 15*
Cc1ccc(C2=Nn3c(nnc3C3CCCCC3)SC2C)cc1 (configuration not stated) | 0.9 | 50 | -25 | 96
Cc1nnc(SCC(=O)c2cc(C)n(CC3COc4ccccc4O3)c2C)n(N)c1=O (configuration not stated) | 0 | -8 | -23 | 105
Nc1ccc2c(c1)ncn2C1CCCCC1 | -0.9 | 90 | -10 | 85*
CCCn1c2c(c(O)c(C(=O)Nc3ccccc3F)c1=O)CCCC2 | -0.45 | -3 | 48* | 101
CN(C)c1ccc(Nc2nc(-c3ccccc3)c(C(=O)c3ccc(F)cc3)s2)cc1 | -0.2 | nt | nt | nt
O=C(Cn1c(C(=O)NCc2ccco2)cc2sccc21)c1ccccc1 | 1.1 | 12 | 24* | 104
S=c1sc2ccccc2n1CN1CCN(c2ccccn2)CC1 | -0.35 | 145 | -30 | 99
COC(=O)c1c(-c2cccs2)csc1NC(=O)c1ccc(Br)cc1 | nt | nt | nt | 66*
O=C1C=CC(=NS(=O)(=O)c2ccc(C(=O)O)cc2)C=C1 | -0.55 | 91* | 13 | 99
CCc1ccc(C(=O)Nc2cc(NC(=O)c3ccco3)ccc2C)cc1 | -1 | -2 | 5 | 100
SMILES | AID504770 | MbtI inh | MenB inh | PV pol inh
C=CCN1C(=O)/C(=C\c2ccc(N(CC)CC)cc2)C(=O)NC1=S | 0.2 | 79* | -35 | 100
COC(=O)C1=NC=CN2CCS(=O)(=O)N=C12 | 0.2 | 18 | -29 | nt
Cc1ccc(Cl)cc1N1CCN(C(=O)C2CCCN2S(=O)(=O)c2cccc3nsnc23)CC1 (configuration not stated) | -1 | -5 | 0 | 102
C1CNC(C23CC4CC(CC(C4)C2)C3)=N1 | -0.8 | 0 | -1 | 102
S=c1[nH]nc(NCCCN2CCOCC2)s1 | -0.6 | 97* | -19 | 96
COCc1nnc(NC(=O)Cc2ccccc2)s1 | -0.5 | nt | -5 | 100
CSc1ccc(NC(=O)NC2CCN(c3ncccn3)CC2)cc1 | -1.2 | -14 | 7 | 101
COCCCn1c(-c2cccs2)csc1=Nc1ccc(S(=O)(=O)N2CCOCC2)cc1 | 0.45 | 2 | -56 | 103
Cn1c(=O)cc(SCC(=O)NCCCN2CCN(c3ccccc3F)CC2)c2cc(Cl)ccc21 | 0.75 | -6 | -19 | 105
N#C/C(C(=O)N1CCCCC1)=C(/S)Nc1ccccc1 | 0.3 | 71* | -17 | 99
S=C(c1cccc(OCc2ccccc2)c1)N1CCCCC1 | 0.1 | 73* | -34 | 94
COC(=O)c1cc(/C=C2\C(=O)Nc3ccccc32)cn1C | -0.2 | nt | nt | nt
COc1ccc(C(=O)CSC2=NCCc3ccccc32)cc1 | -0.55 | 67* | 6 | 77*
CCN(CC)CCNC(=O)c1ccc2c(=O)n3nc(Nc4ccccc4OC)sc3nc2c1 | nt | nt | nt | 65*
COC(=O)c1c(-c2cccs2)csc1NC(=O)c1ccc(OC)c(OC)c1 | nt | nt | nt | 69*
CN(C)S(=O)(=O)c1ccc(S(=O)(=O)N2CCN(C=O)CC2)cc1 | 0.65 | 2 | 31* | 105
CN(C)S(=O)(=O)c1ccc(S(=O)(=O)N2CCC(c3nc4ccccc4s3)CC2)cc1 | -0.75 | 2 | 29* | 102

High-throughput results from PubChem.
